PubChem BioAssay AID1347418 (Sanford-Burnham Center for Chemical Genomics, 2020)
Values joined by “and” are separate entries in the source; they are usually repeats but may differ in a detail not shown here. Identical values can stand only once. Out of some 1,300 compounds screened, about 750 (58%) were called active. The list shows a part of the results.

Each molecule was assayed against Sulfhydryl oxidase 1 (Homo sapiens) (UniProt O00391) (assay: QSOX1 enzyme inhibitors, primary screen, biochemical, ROS-Glo H2O2 luminescence, HTS (AID 1347418)). Details: recombinant QSOX1, ROS-Glo H2O2 luminescence; at 12.5 µM; stronger effect = higher value; active = any value above zero.
Chain of Sulfhydryl oxidase 1 (Homo sapiens) (O00391 whole entry, looked up): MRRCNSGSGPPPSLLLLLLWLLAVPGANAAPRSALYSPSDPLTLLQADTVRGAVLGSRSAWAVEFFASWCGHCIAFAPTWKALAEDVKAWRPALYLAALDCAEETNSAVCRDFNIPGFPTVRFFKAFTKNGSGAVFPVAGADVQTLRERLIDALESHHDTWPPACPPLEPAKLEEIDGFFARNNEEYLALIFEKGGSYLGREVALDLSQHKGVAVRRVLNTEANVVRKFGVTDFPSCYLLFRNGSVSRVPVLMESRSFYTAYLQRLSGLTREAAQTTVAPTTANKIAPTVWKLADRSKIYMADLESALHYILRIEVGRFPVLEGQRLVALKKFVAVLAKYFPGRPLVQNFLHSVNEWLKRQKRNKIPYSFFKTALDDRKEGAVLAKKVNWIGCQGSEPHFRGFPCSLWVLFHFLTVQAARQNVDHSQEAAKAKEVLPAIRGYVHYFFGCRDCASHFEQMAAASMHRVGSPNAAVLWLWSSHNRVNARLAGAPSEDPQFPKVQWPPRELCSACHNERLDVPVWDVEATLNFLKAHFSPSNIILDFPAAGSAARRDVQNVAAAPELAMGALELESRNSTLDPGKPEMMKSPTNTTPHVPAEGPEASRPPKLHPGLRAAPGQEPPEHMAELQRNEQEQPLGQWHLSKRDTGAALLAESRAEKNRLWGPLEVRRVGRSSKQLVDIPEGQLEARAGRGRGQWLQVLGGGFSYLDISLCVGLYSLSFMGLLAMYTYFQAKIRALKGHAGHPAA

inhibition, inactive:
N[C@@H]1CONC1=O -12.8%
COc1ccc(C2CNC(=O)C2)cc1OC1CCCC1 (centres undefined) -7.5%
CCN(CC)CCOC(=O)C1(C2CCCCC2)CCCCC1 -1.9%
COc1ccc(Cl)cc1C(=O)NCCc1ccc(S(=O)(=O)NC(=O)NC2CCCCC2)cc1 -5.6%
CN(C)S(=O)(=O)c1ccc2c(c1)/C(=C/c1cc3c([nH]1)CCCC3)C(=O)N2 -4.7%
CNC[C@H](O)c1cccc(O)c1 -3.5%
NCCCCN -2.1%
CN=C(N)NCCC[C@H](N)C(=O)O -2.7%
CC(C(=O)O)c1cccc(C(=O)c2ccccc2)c1 (centres undefined) -2.4%
COc1ccc2cc([C@H](C)C(=O)O)ccc2c1 -0.6%
CC(C)NCC(O)COc1ccc(CCOCC2CC2)cc1 (centres undefined) -0.5%
NC(=O)c1cc[n+](CC2=C(C(=O)O)N3C(=O)[C@@H](NC(=O)[C@@H](c4ccccc4)S(=O)(=O)[O-])[C@H]3SC2)cc1 -1%
C=CCc1cccc(/C=N/NC(=O)CN2CCN(Cc3ccccc3)CC2)c1O -3.2%
CCCn1c(=O)[nH]c(=O)c2[nH]cnc21 -1.8%
CCN(CC)CC(=O)Nc1c(C)cccc1C -1.3%
Cc1ccc(/C(=C\CN2CCCC2)c2ccccn2)cc1 -2.5%
NC12CC3CC(CC(C3)C1)C2 -0.1%
O=c1[nH]c2cc(Cl)ccc2c(O)c1-c1ccc(Oc2ccccc2)cc1 -2.9%
CCCCC#Cc1nc(NC)c2ncn([C@@H]3O[C@H](CO)C(O)[C@@H]3O)c2n1 (some centres undefined) -4.5%
CCCCC1C(=O)N(c2ccccc2)N(c2ccccc2)C1=O -5.9%
Cn1c(=O)c2c(ncn2C)n(C)c1=O -0.6%
CCN1CCCC1CNC(=O)c1cc(S(=O)(=O)CC)c(N)cc1OC (centres undefined) -1%
Nc1nc(O)c2nc(Br)n(C3OC4COP(=O)(O)O[C@@H]4C3O)c2n1 (some centres undefined) -4.7%
O=C1N(c2ccccc2)c2ccccc2C1(Cc1ccncc1)Cc1ccncc1 -3.5%
CCN(c1nc(N)c(C(=O)N=C(N)N)nc1Cl)C(C)C -3.8%
CC1=NS(=O)(=O)c2cc(Cl)ccc2N1 -1.4%
CC(C)(C)NCC(O)c1cc(O)cc(O)c1 (centres undefined) -2%
COc1cccc(OC)c1OCCNCC1CSc2ccccc2O1 (centres undefined) -0.7%
COc1ccc(CCN(C)CCc2ccc(OC)c(OC)c2)cc1OC -0.5%
Nc1nc(Nc2ccccc2)nc2c1ncn2[C@@H]1O[C@H](CO)[C@H](O)C1O (some centres undefined) -2.6%
COCc1nc2c([nH]1)c(=O)n(C)c(=O)n2CC(C)C -1.5%
Nc1nc2ccc(Cl)cc2c2nc(-c3ccco3)nn12 -0.2%
O=C(O)CN(CCN(CC(=O)O)CC(=O)O)CCN(CC(=O)O)CC(=O)O -5%

inhibition, active:
CC(=O)O[C@]1(C(C)=O)CC[C@H]2[C@@H]3C=C(Cl)C4=CC(=O)[C@@H]5C[C@@H]5[C@]4(C)[C@H]3CC[C@@]21C 6.1%
CC(C)Cn1c(=O)n(C)c(=O)c2[nH]cnc21 1.8%
COc1cccc(-c2cc(=O)c3ccccc3o2)c1N 0.9%
OCCN1CCN(CC/C=C2/c3ccccc3Sc3ccc(C(F)(F)F)cc32)CC1 0.6%
Cc1cc2c(C(C)C)c(O)c(O)c(C=O)c2c(O)c1-c1c(C)cc2c(C(C)C)c(O)c(O)c(C=O)c2c1O 50.4%
O=c1[nH]c(=O)c2nc3ccccc3nc2[nH]1 8%
Cn1cnc2c(NCc3ccccc3)nc(NCCO)nc21 1.3%
CCOC(=O)c1ncn2c1CN(C)C(=O)c1cc(F)ccc1-2 0.3%
Nc1ncnc2c1c(I)cn2[C@@H]1C[C@H](N)[C@@H](O)[C@H]1O 2.7%
CCN(CC)C(=S)SSC(=S)N(CC)CC 14.5%
CC(C)NCC(O)c1ccc(O)c(O)c1 (centres undefined) 4.8% and 11.3%
O=C(C1CCCCC1)N1CC(=O)N2CCc3ccccc3C2C1 (centres undefined) 1.7%
NC(N)=Nc1nc(CSCC/C(N)=N/S(N)(=O)=O)cs1 0.1%
NCCc1ccc(O)c(O)c1 8.1%
NCCNC(=O)c1ncsc1-c1cccc(F)c1 0.5%
O=C(CCc1ccc(O)cc1)c1c(O)cc(O)cc1O 6.2%
O=C1/C(=C/c2ccsc2)CC/C1=C\c1cccs1 3.3%
CN(C)CCCc1cc(C(=O)Nc2ccc(-c3ccncc3)cc2)ccc1O 2.5%
CN1CCCC1CCOC(C)(c1ccccc1)c1ccc(Cl)cc1 (centres undefined) 0.6%
Cc1cn[nH]c1 1.9%
CC(=O)O[C@H]1Cc2ccccc2N(C(N)=O)c2ccccc21 0.3%
COc1ccccc1N1CCN(CCCCNC(=O)c2ccc3ccccc3c2)CC1 12.2%
N=C(N)SCCc1cnc[nH]1 2.7%
CC(N)=O 4.6%
CCCn1c(=O)c2c(ncn2C)n(CCC)c1=O 4.1%
OCCN(CCO)c1nc(N2CCCCC2)c2nc(N(CCO)CCO)nc(N3CCCCC3)c2n1 46.4%
CN[C@H](CC(=O)O)C(=O)O 2.3%
O=c1c2ccccc2nc2n1CCc1c-2[nH]c2ccccc12 5%
O=C1c2ccccc2C(=O)c2c(NCCc3ccc(O)cc3)ccc(NCCc3ccc(O)cc3)c21 11%
C[C@]12CCC(=O)C=C1CC[C@@H]1[C@@H]2C(=O)C[C@@]2(C)[C@H]1CC[C@]2(O)C(=O)CO 4.5%
COc1ccccc1OCCNCC(O)COc1cccc2[nH]c3ccccc3c12 (centres undefined) 1.9%
COc1cc2nc(N3CCN(C(=O)OCc4ccccc4)C(C(=O)NC(C)(C)C)C3)nc(N)c2cc1OC (centres undefined) 4.3%
CN1C[C@H](C(=O)N[C@]2(C)O[C@@]3(O)[C@@H]4CCCN4C(=O)[C@H](Cc4ccccc4)N3C2=O)C[C@@H]2c3cccc4[nH]cc(c34)C[C@H]21 10%
CCSC(=N)N 0.7%
O=C(O)CCC/C=C\C[C@@H]1[C@@H](/C=C/[C@H](O)C2Cc3ccccc3C2)[C@@H](F)C[C@@H]1O 7.1%
O=c1cc(O)cc(/C=C/c2ccc(O)c(O)c2)o1 30.2%
